Nine compounds from PubChem BioAssay (Tox21) can be followed below.

Assay [1] can be described thus: qHTS assay to identify small molecule agonists of the sonic hedgehog signaling (Shh) pathway (AID 1259368; calls by dose curve;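 note: NIH/3T3-derived 3T3Gli1-Luc cells carrying a stable Gli1-driven firefly luciferase reporter; series mostly up to about 92 µM; nearly all actives have a fitted effect of over 15% in size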). In outline: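 Cells of a mouse NIH/3T3 clone stably expressing luciferase under the Gli1 transcriptional response element are exposed to test chemicals for 24 hr at 37 C. Pathway activation is detected as a rise in luminescence.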
On the technique in general: qHTS replaces the single test concentration by a dilution series.

Assay [2] is described as follows: qHTS assay to identify small molecule antagonists of the sonic hedgehog signaling (Shh) pathway (AID 1259369; calls by dose curve; note: nearly all actives have a fitted effect of over 45% in size; note: potency is the fitted concentration of half-maximal effect). The procedure, abridged: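 Cells are plated and held 4hr at 37 C, compounds (DMSO) are pinned in, conditioned medium is added to stimulate the pathway, and after 24hr luciferase reagent is added for 30min before luminescence is read.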
The nature of assay [3]: qHTS assay to identify small molecule agonists of the androgen receptor (AR) signaling pathway in the presence of an antagonist - cell viability counter screen (AID 1259379).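 Note: MDA-kb2 human breast cancer cells carrying an MMTV luciferase reporter; series mostly up to about 92 µM; nearly all actives have a fitted effect of over 25% in size.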 The procedure, abridged:
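Cytotoxicity is assessed by CellTiter-Fluor in MDA-kb2 cells carrying an MMTV-driven luciferase reporter. Cells receive 3.0uM nilutamide plus compounds at 15 concentrations and incubate 16 hr at 37C without CO2 before fluorescence reading.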

Assay [4] can be described thus: qHTS assay to identify small molecule agonists of the estrogen receptor beta (ER-beta) signaling pathway - cell viability counter screen (AID 1259380). Note: nearly all actives have a fitted effect of over 30% in size. The procedure, abridged:
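Cytotoxicity is measured in parallel with the reporter screen: after 16 hr compound exposure at 37C and a 2 hr LiveBLAzer step, CellTiter-Glo is added to the same ER-beta-UAS-bla HEK293T wells and luminescence read after 30 min.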

Assay [5] is described as follows: qHTS assay to identify small molecule antagonists of the estrogen receptor beta (ER-beta) signaling pathway - cell viability counter screen (AID 1259382).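 Note: HEK293T cells carrying ER-beta-UAS-bla reporter stimulated with estradiol; series mostly up to about 92 µM; nearly all actives have a fitted effect of over 55% in size.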 In outline:
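Cytotoxicity counter screen multiplexed with the beta-lactamase antagonist assay: GripTite HEK293T ER-beta-bla cells were treated 16 hr with test chemicals in the presence of 1nM 17-beta-estradiol, and viability was measured by CellTiter-Glo.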

Assay [6] addresses Estrogen receptor (Homo sapiens) (UniProt P03372). As to the kind of experiment: qHTS assay to identify small molecule agonists of the estrogen receptor alpha (ER-alpha) signaling pathway in the presence of an antagonist (AID 1259383; calls by dose curve; note: nearly all actives have a fitted effect of over 15% in size; note: potency is the fitted concentration of half-maximal effect; for activation: top concentration of the series differs between compounds). The procedure, abridged: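 Agonist-mode confirmation in the presence of the ER antagonist ICI-182,780 at 10.0nM final. Breast-derived VM7Luc4E2 reporter cells were exposed to compounds for 22hr, and ERE-driven luciferase was quantified by luminescence.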

Assay [7] is described as follows: qHTS assay to identify small molecule agonists or antagonists of the thyroid stimulating hormone receptor (TSHR) signaling pathway - wild type cell line counter screen (AID 1259384; calls by dose curve). In outline:
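Wild-type Hek293 cells, 800/well, 18 h at 37C, then compound with Ro20-1724 for 30 min RT. cAMP by HTRF (cAMP-d2/anti-cAMP cryptate), 1 h RT, fluorescence read. 15 concentrations, triplicates.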

In assay [8] the target is Thyrotropin receptor (Homo sapiens) (UniProt P16473). The assay is described as follows: qHTS assay to identify small molecule antagonists of the thyroid stimulating hormone receptor (TSHR) signaling pathway (AID 1259385; calls by dose curve; note: nearly all actives have a fitted effect of over 20% in size). The procedure, abridged: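 TSHR-HEK293 cells (800/well) plated 18 h, then compounds with Ro20-1724 and TSH at 1.5 ng/mL final, 30 min at room temperature. cAMP quantified by HTRF (cAMP-d2/anti-cAMP-cryptate, 1 h); 15 concentrations in triplicate.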

Assay [9] is described as follows: qHTS assay to identify small molecule agonists of the estrogen receptor alpha (ER-alpha) signaling pathway in the presence of an antagonist - cell viability counter screen (AID 1259386).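 Note: series mostly up to about 92 µM; cells exposed to compounds for 22 h at 37 °C before the viability read; nearly all actives have a fitted effect of over 30% in size.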 The procedure, abridged:
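Cytotoxicity was measured in parallel with the ERE-luciferase agonist screen, in the same wells. The cells were VM7Luc4E2, which endogenously express ER-alpha, and treatment was with compounds plus 10.0nM ICI-182,780 for 22hr.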

The target of assay [10] is Progesterone receptor (Homo sapiens) (UniProt P06401). As to the kind of experiment: qHTS assay to identify small molecule agonists of the progesterone receptor (PR) signaling pathway (AID 1346784; calls by dose curve; note: nearly all actives have a fitted effect of over 30% in size). The procedure, abridged:
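PR-UAS-bla HEK 293T cells (beta-lactamase reporter under UAS) in 2% charcoal-stripped FBS, dosed with 23 nL compound after 6 hr, incubated 16hr at 37C. LiveBLAzer B/G FRET substrate added, fluorescence read after 2 hours.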

The target is the same in assay [11]. As to the kind of experiment: qHTS assay to identify small molecule antagonists of the progesterone receptor (PR) signaling pathway (AID 1346795; active = well fitted inhibition curve with a large enough effect in the signal ratio in the repeat runs, not every such curve was filed as active; the % refers to the signal ratio; note: potency is the fitted concentration of half-maximal effect). In outline:
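PR-UAS-bla HEK293T cells with beta-lactamase reporter under UAS control, in 2% charcoal-stripped FBS, treated with compounds plus 1 nM promegestone (R5020, final) for 16 hr at 37C. Read-out: FRET beta-lactamase substrate fluorescence after 2 hr at room temperature.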

Assay [12] is described as follows: qHTS assay to identify small molecule antagonists of the progesterone receptor (PR) signaling pathway - cell viability counter screen (AID 1346798). Note: series mostly up to about 92 µM; nearly all actives have a fitted effect of over 50% in size. In outline: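 PR-UAS-bla HEK293T cells, 3,000/well in 2% charcoal-stripped FBS medium, dosed with compounds plus R5020 agonist and incubated 16 h at 37C. Viability then measured in the same wells by CellTiter-Glo luminescence after 30 min at RT.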

Assay [13] is described as follows: qHTS assay to identify small molecule agonists of the progesterone receptor (PR) signaling pathway - cell viability counter screen (AID 1346799; calls by dose curve; note: nearly all actives have a fitted effect of over 45% in size). The procedure, abridged:
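Counter screen in the PR-UAS-bla HEK293T wells (2% charcoal-stripped FBS, 16 h compound exposure at 37 C) after the bla read. CellTiter-Glo added, 30 min at room temperature, luminescence read as cell viability.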

Assay [14] can be described thus: qHTS assay to identify small molecule antagonists of the TGF-beta/Smad signaling pathway - cell viability counter screen (AID 1346824). Note: nearly all actives have a fitted effect of over 50% in size. The procedure, abridged: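 SBE-bla HEK 293T cells, incubated overnight, then compound plus 0.25 ng/mL TGF-beta1 (stock added) for 5 hr at 37 C. Viability was read in the same wells by CellTiter-Glo luminescence after 30 min at room temperature.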

Assay [15] in a line: qHTS assay to identify small molecule agonists of the TGF-beta/Smad signaling pathway - cell viability counter screen (AID 1346829). Note: top concentration of the series differs between compounds; nearly all actives have a fitted effect of over 45% in size. In outline: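 Compound-treated SBE-bla HEK 293T cells (5 hr, 37 C) were assessed for viability with CellTiter-Glo in parallel with the reporter read.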
Assay [16] addresses Thyrotropin-releasing hormone receptor (Homo sapiens) (UniProt P34981). As to the kind of experiment: qHTS assay to identify small molecule antagonists of the thyrotropin-releasing hormone receptor (TRHR) signaling pathway (AID 1346877; active = well fitted inhibition curve with a large enough effect in the repeat runs, not every such curve was filed as active; note: series mostly up to about 51 µM). The procedure, abridged: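 Antagonism is measured as suppression of the calcium response to 1 nM TRH in TRHR-HEK293 cells that have been dye-loaded for 2 h at 37 °C after overnight plating. Each compound is tested at 15 concentrations in triplicate.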

Assay [17] in a line: qHTS assay to identify small molecule agonists of the TGF-beta/Smad signaling pathway (AID 1346859; active = well fitted activation curve with a large enough effect in the signal ratio in the repeat runs, not every such curve was filed as active; the % refers to the signal ratio; note: series mostly up to about 77 µM). In outline: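 SBE-bla HEK293T cells plated overnight, then compound exposure for 5 h at 37 C. Beta-lactamase reporter read with LiveBLAzer B/G FRET substrate after 2 h at room temperature, fluorescence at 405 nm excitation, 460/530 nm emission.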
Assay [18] concerns the target Androgen receptor (Homo sapiens) (UniProt P10275). As to the kind of experiment: qHTS assay to identify small molecule agonists of the androgen receptor (AR) signaling pathway in the presence of an antagonist (AID 1259381; calls by dose curve; note: nearly all actives have a fitted effect of over 15% in size; note: potency is the fitted concentration of half-maximal effect). The procedure, abridged:
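Agonist-mode confirmation screen: human MDA-kb2 cells stably expressing luciferase under an MMTV promoter bearing AR and GR response elements, co-treated with 3.0uM nilutamide (final). Luminescence measured after 16hr compound incubation.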

“And” between values parts separate entries of the source, which are not always exact repeats. Equal values may be shown once. Results filed as inconclusive are left out. More than one record can exist for a structure, and the calls need not agree. The source made the active and inactive calls. Unless noted, calls come from the whole dose curve; as a rule, active = well fitted curve in the direction sought with a large enough effect in the repeat runs; inconclusive = weak or mixed curves; inactive = no such curve, though single readings can be large; an effect the other way counts as inactive or inconclusive.
% is set by controls: 0 for no effect and ±100 for the full control effect.

Estrogen receptor (Homo sapiens), sequence (P03372 whole entry, looked up): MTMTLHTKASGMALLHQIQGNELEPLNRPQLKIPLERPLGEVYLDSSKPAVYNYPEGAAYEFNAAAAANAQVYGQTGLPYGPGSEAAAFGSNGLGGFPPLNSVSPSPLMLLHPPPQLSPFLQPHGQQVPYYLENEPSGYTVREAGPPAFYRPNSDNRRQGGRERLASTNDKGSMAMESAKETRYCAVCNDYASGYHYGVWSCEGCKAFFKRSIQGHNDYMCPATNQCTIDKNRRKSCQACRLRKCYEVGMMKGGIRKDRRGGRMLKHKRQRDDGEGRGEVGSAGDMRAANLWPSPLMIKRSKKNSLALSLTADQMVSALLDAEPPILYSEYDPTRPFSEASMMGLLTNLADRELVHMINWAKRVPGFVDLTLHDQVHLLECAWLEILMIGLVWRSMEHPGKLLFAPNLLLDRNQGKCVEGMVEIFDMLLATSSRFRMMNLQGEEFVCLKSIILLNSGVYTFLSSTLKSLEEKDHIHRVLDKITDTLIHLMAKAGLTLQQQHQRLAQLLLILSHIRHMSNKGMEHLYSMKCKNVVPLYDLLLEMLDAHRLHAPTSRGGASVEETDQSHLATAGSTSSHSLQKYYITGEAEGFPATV
Thyrotropin receptor (Homo sapiens), sequence (P16473 whole entry, looked up): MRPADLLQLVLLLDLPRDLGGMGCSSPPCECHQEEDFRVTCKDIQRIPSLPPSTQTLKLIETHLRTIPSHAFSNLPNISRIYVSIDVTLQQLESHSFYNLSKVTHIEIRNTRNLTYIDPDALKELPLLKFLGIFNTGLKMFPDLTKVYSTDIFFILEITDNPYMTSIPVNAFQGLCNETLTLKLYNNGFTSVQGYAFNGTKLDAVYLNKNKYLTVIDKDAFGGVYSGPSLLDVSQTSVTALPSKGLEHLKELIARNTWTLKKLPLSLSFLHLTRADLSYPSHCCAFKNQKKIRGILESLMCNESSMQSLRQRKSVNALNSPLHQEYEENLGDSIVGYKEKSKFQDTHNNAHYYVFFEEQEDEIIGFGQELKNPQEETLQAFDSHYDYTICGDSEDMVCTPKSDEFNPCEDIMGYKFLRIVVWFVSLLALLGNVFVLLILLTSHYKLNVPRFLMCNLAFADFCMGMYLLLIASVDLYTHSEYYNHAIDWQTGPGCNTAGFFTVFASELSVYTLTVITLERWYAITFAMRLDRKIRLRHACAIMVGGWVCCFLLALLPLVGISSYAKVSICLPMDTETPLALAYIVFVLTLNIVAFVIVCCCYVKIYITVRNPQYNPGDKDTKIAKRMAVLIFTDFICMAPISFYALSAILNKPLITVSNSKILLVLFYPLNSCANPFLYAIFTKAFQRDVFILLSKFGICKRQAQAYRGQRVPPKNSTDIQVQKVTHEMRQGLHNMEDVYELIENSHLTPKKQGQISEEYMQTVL
Androgen receptor (Homo sapiens), sequence (P10275 whole entry, looked up): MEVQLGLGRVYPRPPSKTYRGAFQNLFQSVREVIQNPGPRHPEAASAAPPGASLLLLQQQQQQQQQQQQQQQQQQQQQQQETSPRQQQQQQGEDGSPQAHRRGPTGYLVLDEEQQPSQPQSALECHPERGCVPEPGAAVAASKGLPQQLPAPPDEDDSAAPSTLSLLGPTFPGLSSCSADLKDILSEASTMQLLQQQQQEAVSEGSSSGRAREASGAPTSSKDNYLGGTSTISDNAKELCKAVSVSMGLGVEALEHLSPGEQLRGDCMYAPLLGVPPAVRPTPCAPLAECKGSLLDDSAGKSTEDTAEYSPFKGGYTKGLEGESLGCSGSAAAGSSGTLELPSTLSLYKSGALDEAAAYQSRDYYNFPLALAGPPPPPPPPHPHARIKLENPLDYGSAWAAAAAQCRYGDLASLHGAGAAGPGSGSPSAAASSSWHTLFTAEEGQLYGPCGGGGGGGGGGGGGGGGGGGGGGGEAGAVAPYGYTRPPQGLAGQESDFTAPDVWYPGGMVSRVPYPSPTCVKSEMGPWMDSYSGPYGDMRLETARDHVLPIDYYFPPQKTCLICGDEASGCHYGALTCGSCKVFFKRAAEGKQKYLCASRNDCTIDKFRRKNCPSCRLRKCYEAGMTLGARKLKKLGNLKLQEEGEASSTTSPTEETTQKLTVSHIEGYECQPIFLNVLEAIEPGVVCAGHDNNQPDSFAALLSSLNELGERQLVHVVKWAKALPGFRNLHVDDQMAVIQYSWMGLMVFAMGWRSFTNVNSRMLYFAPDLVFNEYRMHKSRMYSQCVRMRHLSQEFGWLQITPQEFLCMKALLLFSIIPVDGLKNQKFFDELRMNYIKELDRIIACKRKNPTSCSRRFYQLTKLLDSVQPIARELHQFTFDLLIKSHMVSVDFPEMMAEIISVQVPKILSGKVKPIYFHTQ
Progesterone receptor (Homo sapiens), sequence (P06401 whole entry, looked up): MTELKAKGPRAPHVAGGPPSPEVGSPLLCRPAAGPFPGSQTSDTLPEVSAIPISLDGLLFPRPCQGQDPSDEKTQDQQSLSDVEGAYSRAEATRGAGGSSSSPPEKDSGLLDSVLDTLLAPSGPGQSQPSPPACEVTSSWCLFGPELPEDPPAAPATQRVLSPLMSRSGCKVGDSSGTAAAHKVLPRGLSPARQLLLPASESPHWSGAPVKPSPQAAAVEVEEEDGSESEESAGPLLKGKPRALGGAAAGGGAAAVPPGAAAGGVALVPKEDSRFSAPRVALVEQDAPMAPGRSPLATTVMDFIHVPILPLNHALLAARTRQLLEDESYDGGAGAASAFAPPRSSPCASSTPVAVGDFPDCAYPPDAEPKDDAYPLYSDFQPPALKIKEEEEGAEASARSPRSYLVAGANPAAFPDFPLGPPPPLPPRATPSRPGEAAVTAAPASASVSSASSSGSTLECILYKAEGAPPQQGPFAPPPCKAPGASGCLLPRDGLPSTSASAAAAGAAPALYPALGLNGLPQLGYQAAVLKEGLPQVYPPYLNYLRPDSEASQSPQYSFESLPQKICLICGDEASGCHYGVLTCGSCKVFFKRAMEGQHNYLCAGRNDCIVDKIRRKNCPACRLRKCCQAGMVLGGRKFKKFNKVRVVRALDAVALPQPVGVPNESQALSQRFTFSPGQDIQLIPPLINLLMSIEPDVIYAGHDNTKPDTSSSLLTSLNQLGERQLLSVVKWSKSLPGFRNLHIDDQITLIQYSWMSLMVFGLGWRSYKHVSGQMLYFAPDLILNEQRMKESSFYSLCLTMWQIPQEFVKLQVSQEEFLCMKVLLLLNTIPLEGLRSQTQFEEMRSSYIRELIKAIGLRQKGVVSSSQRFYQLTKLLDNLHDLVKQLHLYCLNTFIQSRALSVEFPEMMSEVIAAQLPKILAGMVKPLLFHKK
Thyrotropin-releasing hormone receptor (Homo sapiens), sequence (P34981 whole entry, looked up): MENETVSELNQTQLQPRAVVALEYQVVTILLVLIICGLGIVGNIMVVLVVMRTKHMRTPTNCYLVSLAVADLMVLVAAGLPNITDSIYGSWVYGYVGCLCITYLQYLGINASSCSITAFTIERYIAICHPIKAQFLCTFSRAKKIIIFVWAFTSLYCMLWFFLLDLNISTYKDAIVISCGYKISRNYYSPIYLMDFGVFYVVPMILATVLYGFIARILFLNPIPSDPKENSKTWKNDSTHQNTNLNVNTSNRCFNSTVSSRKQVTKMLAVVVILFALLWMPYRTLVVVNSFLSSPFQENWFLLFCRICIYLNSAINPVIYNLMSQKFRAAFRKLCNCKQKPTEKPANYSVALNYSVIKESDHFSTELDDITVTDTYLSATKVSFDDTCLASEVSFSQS

Regarding `N[C@H]1CN(c2c(F)cc3c(=O)c(C(=O)O)cn(C4C[C@H]4F)c3c2Cl)CC12CC2` (stereo partly specified), the call in [1], in assay [7], in [15] and in assay [16] was inactive. For the same compound, the Potency result in assay [2], in assay [3], in assay [4], in [5], in assay [6] and in [8] was “inactive” throughout. For the same compound, the Potency result in assay [9], in [10], in assay [11], in [12], in assay [13] and in assay [14] was “inactive” in each case.
Take `CC(=O)Nc1c(I)cc(I)c(C(=O)O)c1I`: the outcome in assay [1], in [15] and in assay [17] was inactive. Besides, the Potency entry in [2], in assay [3], in [4], in [5], in [6] and in assay [9] was “inactive” in each case. The Potency result in [10], in assay [11], in assay [12], in assay [13] and in [14] was “inactive” each time.
Regarding `Cc1c(O)cccc1O`, the compound was classed as inactive in assay [1], in assay [15] and in assay [17]. For the same compound, in [2], the Potency is 14 µM (active). The Potency result in assay [3], in assay [4], in [5], in assay [6], in [9] and in assay [10] was “inactive” in each case. The Potency entry in [11], in assay [12], in [13] and in [14] was “inactive” in each case.
Consider `COc1ccc2c(c1)c(CC(=O)OCC(=O)O)c(C)n2C(=O)c1ccc(Cl)cc1`, for which the compound was called inactive in assay [1], in [7], in assay [15] and in assay [16]. Besides, the Potency result in assay [2], in assay [3], in [4], in assay [18], in [5] and in assay [8] was “inactive” in each case. For the same compound, the Potency result in assay [9], in assay [10], in assay [11], in [13] and in [14] was “inactive” each time.
`O=c1cc(-c2ccccc2)oc2ccccc12`: the result in assay [1], in assay [15], in [17] and in assay [16] was inactive. The Potency is 15.3 µM (active) in assay [2]; “inactive and 4.3 µM (active)” in assay [18]; 2.73 µM (active) and 4.06 µM (active) in assay [6]; 61.1 µM (active) in [11]. In addition, the Potency result in [3], in assay [4], in assay [5], in assay [9] and in assay [14] was “inactive” each time.
With `CCCCCCCCCCCCN(CCCCCCCCCCCC)CCCCCCCCCCCC`, the call in assay [1], in assay [7] and in [17] was inactive. Also, the Potency result in [2], in assay [3], in [4], in assay [5], in assay [8] and in assay [9] was “inactive” throughout. For the same compound, the Potency result in assay [10], in assay [11], in assay [12], in assay [13] and in assay [14] was “inactive” each time.
Take `Cc1cccc(C)c1NC(=O)C(C)N` (stereo unspecified): the outcome in assay [1], in assay [7], in assay [15] and in assay [17] was inactive. The Potency entry in assay [2], in assay [3], in [4], in [5], in assay [6] and in [8] was “inactive” in each case. Besides, the Potency entry in assay [9], in [12] and in [14] was “inactive” throughout.
Turning to `CN(C)CCCSc1ccccc1NC(=O)/C=C/c1ccccc1`, the result in assay [1], in [7], in assay [15], in assay [17] and in assay [16] was inactive. Moreover, the Potency result in assay [2], in assay [3], in [4], in [5], in assay [6] and in assay [8] was “inactive” in each case. For the same compound, the Potency entry in assay [9], in assay [10], in assay [11], in assay [12] and in assay [14] was “inactive” throughout.
Consider `C[C@](N)(Cc1ccc(O)cc1)C(=O)O`, for which, in assay [1], the activity change is -0.726% [at 8.39 µM] (inactive). Further, the activity change, negative = inhibition in assay [2] was 37.1% [at 8.39 µM] (inactive); in [8] it was 1.98% [at 8.39 µM] (inactive); in assay [11] it was 12.2% [at 8.39 µM] (inactive). Also, the activity change, negative = cytotoxicity in assay [3] is -1.36% [at 8.39 µM] (inactive); in assay [4], 14.6% [at 8.39 µM] (inactive); in assay [5] it was 4.19% [at 8.39 µM] (inactive); in assay [9], 3.17% [at 8.39 µM] (inactive); in assay [12], 2.75% [at 8.39 µM] (inactive); in [13], 2.57% [at 8.39 µM] (inactive). For the same compound, in assay [15], the activity change, negative = cytotoxicity is 0.568% [at 6.97 µM] (inactive). In addition, the activation was 1.12% [at 8.39 µM] (inactive) in assay [6], -0.125% [at 8.39 µM] (inactive) in [10] and 2.67% [at 6.97 µM] (inactive) in [17]. Moreover, the cAMP activity change in assay [7] was 3.57% [at 8.39 µM] (inactive). Moreover, the viability change, negative = cytotoxic in [14] is 15.7% [at 6.97 µM] (inactive).
